Results on nine compounds are retold here after PMC5540273 (PLoS ONE, 2017).

Each structure is given as a SMILES string.

Test systems include KIT-autoinhibited; KIT; LATS1; LATS2; LCK; LIMK1; LIMK2; LRRK2; LTK; LYN; MAK.
Common to all, as to settings: concentration: 1 μM, replicates: in singlicate; n = 1
Test [1] relates to JAK1(JH2domain-pseudokinase).
In test [2] the test system is JAK2(JH1domain-catalytic).
Test [3] has as its system JAK3(JH1domain-catalytic).
Another test relates to T1, JNK1.
T1 construct: gene MAPK8

For another test, the system named is T2, JNK2.
T2 construct: gene MAPK9

The next test concerns T3, JNK3.
T3 construct: gene MAPK10

The subject of the next test is T4, LKB1.
T4 construct: gene STK11

A further test has as its system T5, LOK.
T5 construct: gene STK10

The next test deals with T6, LZK.
T6 construct: gene MAP3K13
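Also: KINOMEscan kinase panel screen.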

With `Cc1ccccc1CC(=O)N1CCc2cc(-c3cn(C)c4ncnc(N)c34)ccc21` [GSK2603346], the “%Inh” value is on record as 0% in test [1]; 26% in test [2]; 0% in test [3]; 1% with JNK1; 13% with JNK2; 7% in the test on JNK3. Besides, the “%Inh” value was 1% with KIT-autoinhibited; 99.8% in the test on KIT; 0% in the test on LATS1; 0% with LATS2; 30% with LCK; 0% with LIMK1. Also, the “%Inh” value is 0% with LIMK2; 0% in the test on LKB1; 89% with LOK; 21% in the test with LRRK2; 23% in the test on LTK; 0% with LYN. Also, the “%Inh” value was found to be 0% in the test with LZK and 1% in the test with MAK.
`N#Cc1cnc2cc(-c3cnc(CNCCN4CCOCC4)s3)ccc2c1Nc1ccc(Oc2ccccc2)cc1` [GW664114]: the “%Inh” value came to 0% in test [1]; 0% in [2]; 0% in test [3]; 13% with JNK1; 6% with JNK2; 0% in the test on JNK3. Besides, the “%Inh” value with KIT-autoinhibited is 0%; in the test with KIT, 19%; in the test on LATS1, 0%; in the test on LATS2, 3%; in the test with LCK it was 99.7%; in the test with LIMK1 it was 6%. Further, the “%Inh” value was determined as 0% in the test with LIMK2; 0% in the test with LKB1; 88% in the test on LOK; 0% in the test on LRRK2; 0% in the test with LTK; 90% with LYN. In addition, the “%Inh” value in the test on LZK is 76%; in the test on MAK, 28%.
On to `CN(C)CCOc1ccc(-c2cc(-c3ccc(Cl)c(O)c3)c(-c3ccncc3)[nH]2)cc1.Cl.Cl` [SB-684387], for which the “%Inh” value in test [1] came out at 23%; in [2], 33%; in [3] it was 10%; with JNK1, 3%; with JNK2, 34%; in the test with JNK3, 36%. Besides, the “%Inh” value was determined as 2% with KIT-autoinhibited; 5% with KIT; 0% in the test with LATS1; 30% in the test with LATS2; 86% in the test on LCK; 13% with LIMK1. Also, the “%Inh” value in the test with LIMK2 came out at 11%; in the test with LKB1 it was 20%; in the test with LOK it was 84%; in the test on LRRK2 it was 17%; in the test with LTK it was 0%; with LYN, 28%. The “%Inh” value with LZK and in the test on MAK was 41% throughout.
Consider `CCNC(=O)/C=C/c1n[nH]c2cc(Sc3ccccc3C(=O)NC)ccc12`, for which the “%Inh” value in test [1] was determined as 0%; in test [2] it was 0%; in test [3] it was 18%; with JNK1, 15%; with JNK2, 4%; with JNK3 it was 0%. The “%Inh” value is 95% with KIT-autoinhibited; 100% in the test with KIT; 17% in the test with LATS1; 22% in the test on LATS2; 11% in the test with LCK; 25% with LIMK1. Further, the “%Inh” value came to 11% in the test on LIMK2; 0% in the test on LKB1; 27% in the test with LOK; 0% in the test on LRRK2; 0% in the test with LTK; 16% in the test on LYN. For the same compound, the “%Inh” value in the test on LZK is recorded as 14%; in the test on MAK, 26%.
For `Nc1cccc(-c2ccc3c(N)n[nH]c3c2)c1` [GSK2193613], the “%Inh” value in [1] is 12%; in [2] it was 8%; in [3], 0%; in the test with JNK1, 18%; with JNK2, 13%; in the test on JNK3, 3%. The “%Inh” value is 83% with KIT-autoinhibited; 23% in the test with KIT; 0% in the test on LATS1; 27% in the test on LATS2; 9% in the test with LCK; 0% with LIMK1. Besides, the “%Inh” value in the test with LIMK2 worked out at 12%; in the test with LKB1 it was 12%; in the test with LOK, 0%; in the test on LRRK2, 0%; in the test with LTK, 0%; with LYN, 0%. Further, the “%Inh” value in the test with LZK stood at 0%; in the test on MAK, 18%.
`CC(C)c1nc(-c2ccc(F)c(NS(=O)(=O)c3c(F)cccc3F)c2)c(-c2ccnc(Nc3ccc(N4CCOCC4)nc3)n2)s1` [GSK1804250]: the “%Inh” value in test [1] is reported as 0%; in [2], 4%; in test [3], 69%; in the test on JNK1 it was 32%; in the test with JNK2 it was 70%; in the test with JNK3 it was 77%. The “%Inh” value with KIT-autoinhibited was 0%; in the test on KIT it was 97.8%; in the test on LATS1, 0%; with LATS2 it was 0%; in the test on LCK, 99.6%; with LIMK1 it was 100%. Also, the “%Inh” value amounted to 100% with LIMK2; 0% with LKB1; 99.3% in the test on LOK; 9% in the test with LRRK2; 6% in the test with LTK; 93.8% in the test with LYN. The “%Inh” value was 58% in the test with LZK and 24% with MAK.
Consider `Cn1cc(-c2ccc3c(c2)CCN3C(=O)Cc2cc(F)cc(F)c2F)c2c(N)ncnc21` [GSK2634140], for which the “%Inh” value in [1] is reported as 0%; in test [2], 11%; in test [3], 0%; in the test with JNK1, 15%; in the test on JNK2 it was 24%; in the test with JNK3, 4%. The “%Inh” value with KIT-autoinhibited is 0%; in the test on KIT it was 99.1%; with LATS1 it was 80%; in the test on LATS2, 7%; in the test with LCK, 58%; with LIMK1, 0%. Moreover, the “%Inh” value in the test with LIMK2 worked out at 0%; in the test with LKB1 it was 0%; in the test on LOK it was 91.8%; in the test with LRRK2, 0%; with LTK, 24%; in the test with LYN, 0%. The “%Inh” value came to 0% with LZK and 23% in the test with MAK.
For `CCn1c(-c2nonc2N)nc2c(-c3ccccc3)ncc(OCCCN)c21.O=C(O)C(F)(F)F.O=C(O)C(F)(F)F` [GSK260205], the “%Inh” value in [1] is 71%; in test [2], 3%; in [3], 0%; with JNK1 it was 26%; with JNK2, 85%; with JNK3 it was 85%. The “%Inh” value was 0% in the test on KIT-autoinhibited; 41% with KIT; 100% with LATS1; 93.8% with LATS2; 29% with LCK; 1% in the test with LIMK1. The “%Inh” value in the test with LIMK2 amounted to 0%; in the test on LKB1, 0%; with LOK, 98.7%; in the test with LRRK2, 28%; in the test on LTK, 0%; in the test with LYN, 0%. Further, the “%Inh” value with LZK and in the test on MAK was 0% each time.
On to `COC(=O)Nc1nc2ccc(Oc3ccc(CC(=O)Nc4cc(C(F)(F)F)ccc4F)cc3)cc2[nH]1` [GW680903], for which the “%Inh” value in test [1] is recorded as 0%; in [2] it was 7%; in test [3] it was 0%; with JNK1, 1%; in the test with JNK2, 6%; in the test with JNK3 it was 0%. In addition, the “%Inh” value stood at 8% in the test on KIT-autoinhibited; 100% with KIT; 12% in the test with LATS1; 0% in the test with LATS2; 22% with LCK; 1% in the test on LIMK1. The “%Inh” value is 7% in the test with LIMK2; 0% with LKB1; 78% with LOK; 33% with LRRK2; 0% in the test with LTK; 7% in the test with LYN. Further, the “%Inh” value with LZK worked out at 28%; with MAK, 37%.
